# Assay results as given in PubChem BioAssay (EPA / NIEHS).
# Inconclusive results are not listed. The source made the active and inactive calls. Rule for the calls: active = hit-call score of the fitted dose curve at least 0.9, where 1 is the maximum; inconclusive = response in the unintended direction; inactive = score below 0.9.
# Target: CDK2 (gene 1017) (UniProt P24941)
# Assay: NVS_ENZ_hCDK2: NovaScreen (NVS) Enzymatic Assay for human Cyclin-Cependent Kinase 2 (CDK2) (AID 2283144)
# Outline: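 Cell-free recombinant human CDK2 with fluorescent substrate, product separated by electrophoretic mobility shift; 1 hr read. Primary screen at 25 uM in duplicate, actives retested in concentration-response up to 50 uM; loss of signal versus DMSO.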
row,Compound,outcome
1,CC1=C(/C=C/C(C)=C/C=C/C(C)=C/CO)C(C)(C)CCC1,inactive
2,FC(F)(F)C(F)(F)C(F)(F)C(F)(F)C(F)(F)C(F)(F)CCI,inactive
